# B2AR ag: human beta-2 adrenergic receptor agonism by FAP; response, % (no concentration beside the values); 340,000 tested, 0.43% active; Am2.2-beta2AR cells, FAP receptor internalization, flow cytometry; AID 504454;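 active = response above a set limit, near 3 SD of response in nonfluorescent compounds, cut at about 42% in these data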
# PP1 counter: PP1-alpha (human) inhibition in PP5 counter-screen. 320,000 tested, 0.9% active. inhibition, % at 6.7 µM. P62136. purified PP1alpha, OMFP fluorescence. AID 2235;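 active = inhibition above the mean inhibition of all tested compounds plus 3 SD, computed separately for each screening campaign, cut at about 15% in these data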
# NadD block: inhibitors of Staphylococcus aureus NadD. purified NadD enzyme, colorimetric absorbance read-out. inhibition, % at 20 µM. 360,000 tested, 0.78% active; in the data active = inhibition above about 26%
# Exocytosis inh: lytic granule exocytosis inhibition; TALL-104 LAMP-1 surface exposure, flow cytometry; cells stimulated with thapsigargin and PMA; inhibition, % at 10 µM; 360,000 tested, 0.66% active; AID 651702;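 active = inhibition above about 55%, limit read from the data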
# GRK2 aptamer HTS: human GRK2 inhibition via aptamer displacement; P25098; bead flow cytometry, FAM-aptamer displacement from GRK2; inhibition of aptamer binding, % at 10 µM; 330,000 tested, 0.59% active;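 active = inhibition of aptamer binding above 40%, roughly 3 SD of noise, on plates passing a quality check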;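 also: median bead fluorescence of bound FAM aptamer so fluorescent compounds give negative values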
# PP1 inh confirm: confirmation of human PP1 phosphatase inhibitors; purified PP1alpha, OMFP substrate fluorescence; inhibition, % at 6.7 µM; shares compounds with PP1 counter; 1,900 tested, 52% active;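 active = mean PP1 inhibition above a set limit taken from the earlier primary screen, cut at about 15% in these data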
# PP5 counter: inhibits human PP5 phosphatase in PP1 counter-screen; shares compounds with PP1 counter; purified PP5c, OMFP fluorescence; inhibition, % at 6.7 µM; 1,900 tested, 4% active;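 active = mean PP5 inhibition over triplicate wells above about 9.5% taken from the earlier PP1 screen, limit read from the data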
# Numbers stand for hits; n = inactive; x = no result given. Most compounds without a hit are left out; they make up all but 2.9% or so of the library.
SMILES,B2AR ag,PP1 counter,NadD block,Exocytosis inh,GRK2 aptamer HTS,PP1 inh confirm,PP5 counter
Cc1nc2cc(NC(=O)c3ccc(S(=O)(=O)N(C)c4ccccc4)cc3)ccc2o1,n,n,n,n,n,x,x
CCN(CC)CCCN=Cc1c(-c2ccccc2)[nH]n(-c2nc3ccccc3s2)c1=O,n,30,n,n,n,n,n
Cc1cc(C)nc(NC(=S)NC(=O)c2ccccc2F)n1,n,n,n,n,n,x,x
COc1ccc(CN(C(=O)CSc2nnc(-c3ccccc3C)o2)c2ccc(F)cc2)cc1,n,n,n,n,n,x,x
CCOC(=O)C1=C(O)C(=O)NC(c2ccccc2)=C(OC2CCCCC2)C1,n,23.6,n,n,n,31.0,n
Cc1cccc(OCc2nnc(SCC(=O)N3c4ccccc4CCc4ccccc43)o2)c1,n,19,n,n,n,n,n
COc1ccc(/C=N/Nc2cc(C)nc3ccc(Br)cc23)cc1,n,22,n,n,n,n,n
COc1cc(NC(=O)COc2ccccc2[N+](=O)[O-])ccc1NC(=O)c1ccco1,n,20,n,n,n,19,n
CC[n+]1c(/C=C/N(C)c2ccccc2)n(-c2ccccc2)c2ccc(-c3nc4ccccc4s3)cc21,n,36,32,64,n,n,n
Cn1cnnc1SCc1ccc(C(=O)N=Nc2c(O)n(Cc3ccc(Cl)cc3)c3ccccc23)cc1,n,20,35,n,n,16,n
CN(Cc1ccccc1)S(=O)(=O)c1ccc(C(=O)Nc2nnc(C3CC3)o2)cc1,n,36,n,n,n,31,n
CN(c1ccccc1)c1ccc(/C=C(\CCC(=O)O)c2nc3ccccc3s2)cc1[N+](=O)[O-],n,26,n,n,n,n,n
O=C1Nc2ccccc2N2CCCC12 (configuration not stated),x,22,x,x,n,n,49
COc1ccc(-n2c(COc3ccc(Cl)cc3)nnc2SCc2ccc(C#N)cc2)cc1,n,20,n,n,n,n,n
O=C(Nc1cccc(Cl)c1)c1nc[nH]c1C(=O)NCCCNC(=O)c1[nH]cnc1C(=O)Nc1cccc(Cl)c1,n,x,n,n,n,x,x
COc1ccccc1C1=Nn2c(nnc2C2CCCCC2)SC1,n,n,n,n,n,x,x
COC(=O)C1CCN(c2ccc([N+](=O)[O-])cc2)CC1,n,n,n,n,n,x,x
Cc1ccc(C(=O)N2C(CC(=O)Nc3ccc(Cl)cc3)C(=O)NC3CCCCC32)cc1 (configuration not stated),n,n,n,n,n,x,x
COc1ccc2[nH]c(=O)c(CN(Cc3cccs3)S(=O)(=O)c3cccc4nsnc34)cc2c1,n,n,n,n,n,x,x
COc1ccccc1C(=O)NC(=O)COC(=O)CNC(=O)c1ccc(Cl)c([N+](=O)[O-])c1,n,27,n,n,n,n,n
Cc1cn(C2CC(OC(=O)C(C)C)C(CO)O2)c(=O)[nH]c1=O (configuration not stated),n,n,n,n,n,x,x
CC(C)Cn1c(N)c(C(=O)COC(=O)/C=C/c2ccccc2)c(=O)n(C)c1=O,n,37,n,n,n,n,n
CCOc1ccc2nc(Nc3nc(CSc4nnnn4-c4ccccc4)cc(=O)[nH]3)nc(C)c2c1,n,n,n,n,n,x,x
Oc1c(C(Nc2cccc(C(F)(F)F)c2)c2ccncc2)ccc2cccnc12 (configuration not stated),n,18.2,n,n,n,n,n
COc1ccc(/C=N/Nc2cc(C)nc(-n3nc(C)cc3C)n2)c(OC)c1,n,37,n,n,n,48,n
O=c1c2c3c(sc2nc(NCCO)n1Cc1ccco1)CCCCC3,n,n,n,n,n,x,x
O=C(N=Nc1c(O)[nH]c2ccccc12)c1cc(-c2cccs2)[nH]n1,n,18,n,n,n,24,n
CCc1nn(CCCC(=O)N2CCN(c3cccc(C)c3C)CC2)c(=O)c2cc3occc3n12,n,n,n,n,n,x,x
CN(C)c1ccc(C(=O)c2ccc(O)cc2O)cc1,n,n,n,n,n,x,x
CCOc1ccc(C(Nc2cccnc2)c2cc(Cl)c3cccnc3c2O)cc1 (configuration not stated),n,19,n,n,n,21,n

# Screening results: PubChem, several laboratories
